# Structures can show the parent of a compound that is named as a salt.
# Columns and labels:
# [1] = system: Vero E6 infected with SARS-CoV-2; experiment: morphology score (similarity to uninfected cells); higher = more like uninfected cells; conditions: 24 h
# [2] = system: Vero E6 infected with SARS-CoV-2; experiment: SARS-CoV-2 infection rate relative to infected DMSO; higher = more infection, active = 60 or less; conditions: 24 h
Structure (SMILES),morphology score [1],SARS-CoV-2 infection rate [2]
Cc1cn([C@@H]2C[C@@H](O)[C@H](CO)O2)c(=O)[nH]c1=O [telbivudine] (10 µM),-0.036,118% (inactive)
CCCCCCCCCCCC(=O)N(CCO)CCO [lauric-diethanolamide] (10 µM),-0.121,108% (inactive)
COc1cc2nc(N3CCN(C(=O)C4CCCO4)CC3)nc(N)c2cc1OC (stereo not drawn) [terazosin] (10 µM),-0.108,110% (inactive)
Cc1ccc(S(=O)(=O)N2CCC[C@H]2c2ccc(F)cc2)cc1 (10 µM),-0.114,110% (inactive)
CCC(C)CCCC(=O)N[C@@H](CCN)C(=O)N[C@H](C(=O)N[C@@H](CCN)C(=O)N[C@H]1CCNC(=O)[C@H]([C@@H](C)O)NC(=O)[C@H](CCN)NC(=O)[C@H](CCN)NC(=O)[C@H](CC(C)C)NC(=O)[C@@H](CC(C)C)NC(=O)[C@H](CCN)NC1=O)[C@@H](C)O (stereo partly drawn) [colistin] (10 µM),0.134,96.2% (inactive)
Cn1c(=O)c(F)c(Nc2ccc(I)cc2F)c2c(=O)n(C[C@@H](O)CO)cnc21 (0.833333 µM),-0.0443,109% (inactive)
COc1ccccc1C(=O)Nc1cccc(NC(=O)c2cccc(C)c2)c1 (10 µM),0.257,96.5% (inactive)
C#C[C@]1(OC(C)=O)CC[C@H]2[C@@H]3CCC4=C[C@@H](OC(C)=O)CC[C@@H]4[C@H]3CC[C@@]21C [ethynodiol-diacetate] (10 µM),-0.0396,113% (inactive)
N=c1ccn2c(n1)O[C@H]1[C@H](O)[C@@H](CO)O[C@H]12 [Cyclocytidine HCl] (0.833333 µM),-0.127,114% (inactive)

# From the supplement of paper PMC13380429
